Bioassay records: PubChem BioAssay, several laboratories
Shown are actives, neighbours in structure and some others; about 2.1% of the full set was active somewhere.
M18AAP inhibitor: PfM18AAP enzyme inhibition. recombinant PfM18AAP, H-Glu-NHMec fluorogenic cleavage. inhibition, % at 7.35 µM. actives 1.2% (n = 290,000);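 active = inhibition above the campaign mean inhibition over all tested compounds plus 3 SD, cut at about 28% in these data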;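 note: 0% = plate median of test compound wells and 100% = 2 mM ZnCl2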
Fh CTSL1 inh: blocks F. hepatica cathepsin L1 in PFM18AAP counter-screen. AID 1906. inhibition, % at 5.96 µM. actives 0.49% (n = 300,000). recombinant F. hepatica cathepsin L1, Z-Leu-Arg-MCA fluorescence;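 active = inhibition above the mean of all tested compounds plus 3 SD, set per screening campaign, cut at about 17% in these data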;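 note: 0% = plate median of test compound wells and 100% = 1 µM Z-Phe-Ala-diazomethylketone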
Calb FLC: C. albicans growth modulation with fluconazole | C. albicans CaCi-2 (fluconazole-resistant clinical isolate) + fluconazole, Alamar Blue growth, 48 h | growth inhibition, % (no concentration beside the values) | actives 0.57% (n = 300,000);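 active = growth inhibition above about 58% in most replicates, limit read from the data, passing the limit was not always enough; inconclusive = exactly half the replicates above a set limit; inactive = most replicates below a set limit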;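 note: all wells also contain fluconazole at 8 µg/ml as a sub-toxic cotreatment; 0% = median of DMSO wells and 100% = median of geldanamycin control wells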
Rin1-Abl PPI inh: blocks binding of human Rin1 to Abl; AID 588664; actives 0.4% (n = 360,000); P00519+Q13671; TR-FRET Rin1/Abl binding, biochemical; inhibition, % at 7.35 µM; in the data active = inhibition above about 5%, passing the limit was not always enough
* marks the source's active call; other numbers are inactive results; ? = inconclusive; · = not tested or not shown.

SMILES | M18AAP inhibitor | Fh CTSL1 inh | Calb FLC | Rin1-Abl PPI inh
Cc1cc(-c2nnc(SCC(=O)Nc3nc(-c4ccccc4)cs3)o2)no1 | 30* | 1 | -7 | -5
C1CCN(c2nc(N3CCCCC3)nc(N3CCNCC3)n2)CC1 | -6 | 3 | -3 | 2
O=C(CNC(=O)c1cccc(F)c1)OCc1cc(=O)n2cc(Br)ccc2n1 | -1 | 17* | 1 | -5
COc1cc(C2C(C(=O)c3ccc(C)o3)=C(O)C(=O)N2c2cc(C)on2)ccc1O (centres undefined) | 28* | 6 | 28 | -1
C[C@H]1CN([C@@H](C)CO)C(=O)Cc2cc(NC(=O)Cc3ccccc3)ccc2O[C@H]1CN(C)C(=O)Nc1cccc2ccccc12 | · | · | · | 4
CC(CC(=O)Nc1ncc([N+](=O)[O-])s1)c1ccccc1 (centres undefined) | 9 | 0 | 92* | 2
Cn1cc(Cl)c(-c2n[nH]c(=S)n2-c2ccccc2)n1 | 27 | 0 | -5 | -9
CCOC(=O)N1CCN(S(=O)(=O)N2CCCC(C(=O)NCc3ccccc3OCC)C2)CC1 (centres undefined) | · | · | · | 2
C/C(CC(=O)Nc1cc(C)ccn1)=N\NC(=O)c1cccc(C)c1O | 8 | 1 | 94* | 2
Cn1c(CSc2nc3ccccc3s2)n[nH]c1=S | 30* | 8 | 7 | -2
COc1ccc(-c2nc(-c3cccc(C)c3)nc(Cl)c2C#N)cc1 | 4 | · | · | ·
CC[n+]1c(/C=C/N(C)c2ccccc2)n(-c2ccccc2)c2ccc(-c3nc4ccccc4s3)cc21 | 1 | 2 | 116* | -13
O=C(C[n+]1cc(-c2ccc(Cl)cc2)n2c1CCC2)N1c2ccccc2Sc2ccccc21 | -4 | -2 | 107* | -4
Cc1cc(C(=O)NNC(=S)NC(C)c2ccccc2)c2ccccc2n1 (centres undefined) | 6 | 3 | 104* | -1
O=[N+]([O-])c1ccc(/C=N/NC(=S)Nc2ccc(Cl)cc2Cl)s1 | 17 | -2 | 107* | -2
COc1ccc(C(=O)COC(=O)c2ccc3c(c2)OCO3)c(OC)c1 | · | · | · | -2
CC1=NN(c2ccc(C(=O)O)cc2)C(=O)/C1=C/c1ccc(-c2ccccc2F)o1 | 7 | 0 | 5 | 3
CCN(CC)CCN(C(=O)CCS(=O)(=O)c1ccccc1)c1nc2cc(C)cc(C)c2s1 | -2 | 34* | 6 | 1
CCOC(=O)C1C(c2ccc(O)c(OCC)c2)NC(=S)NC1(O)C(F)(F)F (centres undefined) | -2 | -1 | 7 | 0
C=CCc1cccc(C=Nc2ccc(Br)cc2)c1O | 3 | 2 | 1 | -3
CCCN1/C(=C2/SC(=S)N(CC)C2=O)C=Cc2ccccc21 | -4 | 30* | -7 | -3
CCc1nn(CCCC(=O)N2CCN(c3cccc(C)c3C)CC2)c(=O)c2cc3occc3n12 | -1 | -2 | 6 | -3
COc1cccc([C@@H]2CC=C(C(=O)O)[C@H](c3ccccc3F)N2S(=O)(=O)c2ccc(C)cc2)c1 | · | 0 | · | 0
O=C1C([N+](=O)[O-])=C(O)c2cccc3cccc1c23 | 32* | · | -7 | ·
COc1ccc2oc(=N)c(C(=O)Nc3ccccc3Cl)cc2c1 | -4 | 20* | 4 | -1
SMILES | M18AAP inhibitor | Fh CTSL1 inh | Calb FLC | Rin1-Abl PPI inh
C/C(=N\NC(=O)c1cc(O)ccc1O)c1cccc(NC(=O)c2cccc(Cl)c2)c1 | 16 | 2 | -1 | 4
COCC(=O)N1CCN(c2cccc(C(F)(F)F)c2)CC1 | -2 | -4 | -9 | -1
Cc1nnc(N/N=C/c2ccc([N+](=O)[O-])cc2)n1N | 15 | -2 | 2 | 1
O=C(NC(=S)NNC(=O)c1ccccc1O)c1cccc([N+](=O)[O-])c1 | 18 | 5 | 1 | 2
CC1CN(S(=O)(=O)c2ccccc2)C(C)N1C(=O)N1CCOCC1 (centres undefined) | 0 | -1 | 2 | -2
COC(=O)CC1OCC=C2CN3CCC45C6=CC(=O)C(=O)C([N+](=O)[O-])=C6NC4C1C2CC35 (centres undefined) | · | · | · | 6
COc1cccc(NC(=O)c2ccc3nc(C)sc3c2)c1 | -4 | -1 | 99* | -2
O=c1c(Cc2c(F)cccc2Cl)c(O)ccn1CC1CCCO1 (centres undefined) | 4 | -4 | -6 | -1
CCN(CC)c1ccc(/C=N/NC(=O)c2cccc(S(=O)(=O)N3CCOCC3)c2)c(O)c1 | 6 | 6 | 102* | -2
COc1ccc(C(CNC(=O)CSc2ccc(Br)cc2C)N2CCOCC2)cc1 (centres undefined) | · | 24* | -9 | 4
O=C(CN1N=C(c2ccccc2)CCC1=O)NCCCN1CCc2ccccc2C1 | 4 | -4 | -4 | -5
COc1ccc(OC)c(-n2c(CN3CCC(C(N)=O)CC3)nc3ccccc3c2=O)c1 | -4 | 7 | 117* | 0
CC(=O)Oc1cc(C(=O)OCC(=O)NC23CC4CC(CC(C4)C2)C3)cc(OC(C)=O)c1OC(C)=O | · | · | · | 9.8*
CCN(CC)c1ccc(N=Nc2ncn[nH]2)cc1 | 30* | 4 | 10 | -16
Cn1ccc(C(=O)Nc2sc3c(c2C(N)=O)CCCCC3)n1 | 38* | 1 | 1 | 1
O=C(N/N=C/c1cc(Br)ccc1O)c1ccccc1Cl | 3 | 3 | 89* | -1
CCOC(=O)c1ccc(N2C(=O)CC(Sc3ncccn3)C2=O)cc1 (centres undefined) | 0 | 3 | 13 | 1
O=C(Nc1ccc(Cl)c(Cl)c1)Nc1nccs1 | 4 | 2 | 64 | -2
Cc1ccc(C)c(OC(=O)c2cncc(Br)c2)c1 | -6 | -2 | 98* | 1
CC1Oc2cc3oc4c(O)c(O)ccc4c(=O)c3c(O)c2C1(C)C (centres undefined) | · | 1 | 97* | 0
COCCn1nnnc1CN(Cc1cccnc1)Cc1cc2cc(OC)ccc2[nH]c1=O | 29* | · | 8 | 0
CCN(CC)c1ccc(N=Nc2nn(C)c(C)c2[N+](=O)[O-])cc1 | 4 | 2 | 23 | -20
Cc1ccc(OCC(=O)Nc2oc(-c3ccccc3)c(-c3ccccc3)c2C#N)cc1 | -3 | 0 | -4 | 0
Cc1ccc2occ(/C=N/NC(=O)c3ccccc3O)c(=O)c2c1 | 13 | -1 | 79* | 2
CCC(C)c1ccccc1NC(=O)C(C)OC(=O)c1ccco1 (centres undefined) | · | 1 | -6 | 0
CN1CCc2cc3c(c4c2[C@H]1[C@H](O)c1ccccc1-4)OCO3 | 23 | 1 | 95* | -10
